Screen size: about 16,000 compounds; about 5,100 (32%) were called active. Another 25% or so got no clear call; they are omitted. The list shows a part of the results. A number with no mark means an inactive call. Calls come from the whole dose curve; as a rule, active = well fitted curve in the direction sought with a large enough effect; inconclusive = small, poorly fitted or top-dose-only effect, or effect the other way; inactive = no such curve, though single readings can be large or run the other way.
These molecules were tested against Cytochrome P450 3A4 (Homo sapiens) (UniProt P08684) (assay: Cytochrome panel assay with activity outcomes). Conditions: recombinant CYP, pro-luciferin dealkylation, luminescence, p450-cyp3a4; series mostly up to 57.1 µM; activity, negative = inhibition: at the top concentration.
Cytochrome P450 3A4 (Homo sapiens), sequence (P08684 whole entry, looked up): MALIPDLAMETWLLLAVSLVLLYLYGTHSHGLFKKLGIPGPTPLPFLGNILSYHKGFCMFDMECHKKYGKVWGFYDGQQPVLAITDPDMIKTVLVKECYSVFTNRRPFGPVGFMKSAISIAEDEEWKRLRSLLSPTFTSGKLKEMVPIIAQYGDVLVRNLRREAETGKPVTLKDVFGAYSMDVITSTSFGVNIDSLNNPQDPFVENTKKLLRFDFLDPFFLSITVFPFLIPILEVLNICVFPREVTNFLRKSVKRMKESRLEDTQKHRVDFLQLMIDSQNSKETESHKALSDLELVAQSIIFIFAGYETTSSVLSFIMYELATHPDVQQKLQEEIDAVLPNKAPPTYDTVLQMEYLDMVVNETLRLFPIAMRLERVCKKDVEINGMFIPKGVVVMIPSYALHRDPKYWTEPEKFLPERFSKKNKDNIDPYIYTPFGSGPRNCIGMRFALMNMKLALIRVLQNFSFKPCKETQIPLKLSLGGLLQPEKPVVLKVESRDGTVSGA
Molecule `CCN(CCO)C[C@H]1CCC[C@H]2CCCC[C@@H]21` has an activity, negative = inhibition of -20% [at 11.4 µM]. In the case of `Cc1ccc(N(CCC#N)C(=O)CSc2ccc3c(c2)OCCO3)cc1`, the AC50 is reported as 15.8 µM (active). `COC(=O)[C@@H]1C[C@H]1[C@@H](NC(=O)c1ccccc1)c1ccccc1` was tested, and the “activity, negative = inhibition” value was 14.7%. With `COc1ccc(S(=O)(=O)N2CCCCCC2)cc1N(C)S(=O)(=O)c1ccc(Cl)cc1` the activity, negative = inhibition was -26.2% [at 2.29 µM]. For `N#CCCn1c(=O)c(-c2ccccc2)nc2cnc(Oc3cccc(Cl)c3)nc21`, the “activity, negative = inhibition” value was -11.9%. In the case of `O=c1nc(N2CCCCCC2)nc(N2CCCCCC2)[nH]1`, the AC50 is reported as “inactive”. With `Cc1ccc(C(C2C(=O)CC(C)(C)CC2=O)C2C(=O)CC(C)(C)CC2=O)s1` the “activity, negative = inhibition” value was -24%. For `Cc1ccccc1C(=O)Nc1ccc(N2CCOCC2)nc1`, the “activity, negative = inhibition” value was -27.9%. Work on `CC(C)(C)c1ccc(OCC(=O)O)c(Cl)c1` yielded an activity, negative = inhibition of -2.41% [at 11.4 µM]. For `Clc1ccccc1-c1nc(N2CCNCC2)c2ccccc2n1`, the AC50 was 25.1 µM (active). In the case of `COC(=O)/C=C\CCc1coc(/C=C\CNC(=O)OC)n1`, the activity, negative = inhibition is reported as -19.3% [at 11.4 µM]. For `CCN(CC(=O)Nc1ccc(N2CCOCC2)cc1)Cc1nc2ccccc2c(=O)[nH]1`, the “activity, negative = inhibition” value was -42.3%. For `CC(=O)N1CCC2(CC1)CN(c1ccncc1)C2`, the “activity, negative = inhibition” value was -1.4%. `CCCSC1=C(C#N)C(c2cccnc2)C(C(=O)OCC)=C(c2ccccc2)N1` (centres undefined) was tested, and the AC50 was 11.2 µM (active). `O=C(Nc1cccc(F)c1)N1CC[C@@]2(CCCN(C(=O)c3cc(C(F)(F)F)cc(C(F)(F)F)c3)C2)C1` was tested, and the AC50 was 15.8 µM (active). `Cn1c(=O)n(CCC(=O)O)c2ccccc21` was tested, and the “activity, negative = inhibition” value was -1.84%. With `c1ccc(-n2ncc3c2ncn2cnnc32)cc1` the “activity, negative = inhibition” value was -14.2%. `Cc1cnc(CNc2nc(-c3cccnc3)nc3ccccc23)cn1` was tested, and the AC50 was 3.98 µM (active). With `CC(C)(CC(=O)Nc1ccccc1)C(=O)O` the activity, negative = inhibition was -5.79% [at 11.4 µM]. `O=C(O)[C@H](CCc1ccccn1)c1ccccc1` was tested, and the activity, negative = inhibition was 0.483% [at 11.4 µM]. With `CC(=O)c1c(C(C)=O)c(C)n(NC(=O)c2ccccc2Cl)c1C` the “activity, negative = inhibition” value was 17.3%. For `COc1ccc(C(=O)O/N=C/c2ccc(S(=O)c3ccc(Cl)cc3)nc2)cc1` (centres undefined), the “activity, negative = inhibition” value was 7.76%. For `Cn1cc(-c2nnc(-c3ccccc3)o2)c2ccccc21`, the AC50 was 14.1 µM (active). For `O=C(Oc1ccccc1)N1CCC2(CCCN(c3ncccn3)C2)CC1`, the “activity, negative = inhibition” value was -28.9%. With `Cn1c(-c2sccc2OCc2ccccc2)n[nH]c1=S` the “activity, negative = inhibition” value was 19.7%. `Cc1nc2ccccn2c1C(=O)N/N=C/c1ccccc1[N+](=O)[O-]` was tested, and the AC50 was 12.6 µM (active). `C#CCCCO/N=C1/[C@H]2O[C@@H]2[C@@H](O)[C@H]2[C@H]1CCn1c(=O)n(C)c(=O)n12` gave an activity, negative = inhibition of -24.7% [at 11.4 µM]. For `COC(=O)c1ccc(C#CC(NP(=O)(c2ccccc2)c2ccccc2)c2ccccc2)cc1` (centres undefined), the “activity, negative = inhibition” value was -25.5%. `COc1ccc(C(=O)Nc2nc3c(s2)Cc2cc(OC)ccc2-3)cc1` was tested, and the AC50 was 11.2 µM (active). `CN(C)S(=O)(=O)c1ccc(NC(=O)COC(=O)c2ccccn2)cc1` was tested, and the “activity, negative = inhibition” value was -17.6%. `O=C(O)[C@@H]1CS[C@@]2(CCCN(Cc3ccccc3)C2)N1` was tested, and the activity, negative = inhibition was 0.282% [at 11.4 µM]. In the case of `CN(Cc1n[nH]c(=S)n1C)S(=O)(=O)c1ccccc1`, the “activity, negative = inhibition” value is reported as -10.1%. `CCn1c2ccccc2c2cc(N=C3SC(CC(=O)Nc4ccccc4)C(=O)N3C)ccc21` (centres undefined) was tested, and the AC50 was 5.01 µM (active). With `CCCC(=O)Nc1c2c(nn1-c1ccc(C)cc1C)CSC2` the AC50 was 7.08 µM (active). `COC(=O)c1c(NC(=O)Cn2cc([N+](=O)[O-])cn2)sc2c1CCC2` was tested, and the AC50 was 14.1 µM (active). In the case of `Cc1ccc(C2C(=O)N(C3CCCC3)CC(=O)N2CC2COc3ccccc3O2)cc1` (centres undefined), the AC50 is reported as 3.98 µM (active). For `CC12CCC(C(=O)Nc3cccc4ccccc34)(C1Br)C2(C)C` (centres undefined), the AC50 was 11.2 µM (active). `CCCC[C@@H]1C[C@H]1C(NC(=O)c1ccc(-c2ccccc2)cc1)c1ccc(-c2ccccc2)cc1` (some centres undefined) was tested, and the “activity, negative = inhibition” value was -9.94%. For `C[N+]1(C)CCC(=C(c2ccccc2)c2ccccc2)CC1`, the “activity, negative = inhibition” value was -28% [at 25.6 µM]. With `COc1ccc(S(=O)(=O)N2CCCN(CC(=O)Nc3ccc(OC)c(Cl)c3)CC2)cc1` the AC50 was 7.94 µM (active). Molecule `CNc1cc(N2CCCCCC2)ccc1[N+](=O)[O-]` has an activity, negative = inhibition of -20.1% [at 2.29 µM]. In the case of `Cc1cnc(CNc2ncncc2-c2c(C)noc2C)cn1`, the AC50 is reported as 12.6 µM (active). `CN(C)c1cc2c(Nc3ccc4c(cnn4Cc4ccccc4)c3)ncnc2cn1` was tested, and the AC50 was 5.01 µM (active). In the case of `COc1ccc([N+](=O)[O-])cc1NCc1ccccc1C`, the AC50 is reported as 12.6 µM (active). In the case of `CC(=O)Nc1ccc2c(c1)/C(=C/c1ccc([N+](C)(C)C)cc1)c1ccccc1-2`, the “activity, negative = inhibition” value is reported as -11.9% [at 11.4 µM]. In the case of `O=c1c2ccccc2nnn1CSc1ccc2c(c1)OCCO2`, the “activity, negative = inhibition” value is reported as -16.6%. `COc1ccc(CCNC(=O)CCCCCN2C(=O)c3ccccc3C2=O)cc1` was tested, and the AC50 was 6.31 µM (active). For `CC1(C)CCC(C)(C)c2cc(C(=O)Nc3ccc(C(=O)O)cc3)ccc21`, the “activity, negative = inhibition” value was -26.2%. In the case of `Nc1[nH]c(=O)nc2c1ncn2[C@H]1O[C@@H](CO)[C@@H](O)[C@@H]1O`, the activity, negative = inhibition is reported as -8.49% [at 11.4 µM]. Molecule `O=C(COc1ccccc1Cl)NC(=S)Nc1cccc(NC(=O)c2ccccc2Cl)c1` has an activity, negative = inhibition of 7.56% [at 2.29 µM]. For `Cc1cc2nnc(SCC(=O)OC(C)C)n2c2ccccc12`, the “activity, negative = inhibition” value was -9.9%. `CCCCNC(=O)CSc1nc2cc(OC)c(OC)cc2c(=O)n1Cc1ccc(OC)cc1` was tested, and the AC50 was 2.82 µM (active). `C=CCc1cccc2cc(C(=O)N(CC)CC)c(=O)oc12` was tested, and the AC50 was 11.2 µM (active). Work on `CC(C)(CCc1nc2ccccc2[nH]1)C(=O)O` yielded an activity, negative = inhibition of -1.06% [at 11.4 µM]. For `COc1ccccc1NC(=S)NCCc1ccccc1`, the AC50 was 11.2 µM (active). For `COc1ccc(NC(=O)CN2c3cccc4cccc(c34)S2(=O)=O)cc1`, the AC50 was 4.47 µM (active). For `CCCCCCCCC(=O)NCc1cc(OC)c(O)cc1I`, the AC50 was 3.16 µM (active). `CCCC(=O)Nc1cc(-c2cn3cccnc3n2)ccc1OC` was tested, and the “activity, negative = inhibition” value was -20%. `Cc1cc(N)n(-c2ccc3ccccc3c2)n1` was tested, and the AC50 was 28.2 µM (active). In the case of `CN1C(=O)C(CC(N)=O)N(NC(=O)c2ccc(Cl)cc2)C1=S` (centres undefined), the “activity, negative = inhibition” value is reported as -10.7%. With `C=CCOC(=O)C1=C(C)NC(SCC(=O)OCC)=C(C#N)C1c1ccc(C)cc1` (centres undefined) the AC50 was 2.24 µM (active). For `O=[N+]([O-])c1ccc(Cl)c(/C=N/N2CCN(Cc3ccccc3Cl)CC2)c1`, the “activity, negative = inhibition” value was -13.7%. For `COCCn1c(=O)c(-c2cn(C)c3ccccc23)nc2cnc(Oc3ccc(OC)cc3)nc21`, the AC50 was 3.98 µM (active). `C1CCc2nnnn2CC1` was tested, and the AC50 was “inactive”.
% is set by controls: 0 for no effect and ±100 for the full control effect.
